Test in all cases: protein-binding microarray (PBM); PBM: ~300 nM protein, 6 mM HEPES pH 7.8, 80 mM KCl, 0.5 mM EDTA, 0.5 mM EGTA, 6% glycerol, 35 ng/ul poly-dIdC, 1% milk, 1 h, room temperature; Ap Aiptasia and Nv Nematostella (sea anemones) / Co Capsaspora / Aq Amphimedon (sponge) / Dm Drosophila / Hu human; RHD is the Rel homology domain; high values mean tight binding
Common to all, as to settings: dsDNA, one strand shown

Experiment [1] addresses T1, GST-Ap-NF-kB RHD (Exaiptasia pallida (Aiptasia), UniProt A0A913YAJ5 2-422).
T1 sequence: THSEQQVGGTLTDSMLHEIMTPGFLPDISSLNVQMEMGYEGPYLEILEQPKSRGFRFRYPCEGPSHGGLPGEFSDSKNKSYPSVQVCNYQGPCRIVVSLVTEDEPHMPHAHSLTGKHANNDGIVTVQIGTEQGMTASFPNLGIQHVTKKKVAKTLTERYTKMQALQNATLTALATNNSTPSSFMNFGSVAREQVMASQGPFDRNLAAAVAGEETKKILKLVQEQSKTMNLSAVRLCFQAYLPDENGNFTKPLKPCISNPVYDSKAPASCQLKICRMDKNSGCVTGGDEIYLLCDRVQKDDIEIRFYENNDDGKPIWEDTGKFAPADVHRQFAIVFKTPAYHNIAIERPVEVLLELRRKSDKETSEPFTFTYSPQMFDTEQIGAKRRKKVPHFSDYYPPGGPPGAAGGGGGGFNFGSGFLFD

Experiment [2] concerns the target T2, GST-Nv-NF-kB (Cys allele) (Nematostella vectensis, UniProt E5G601 2-411).
T2 sequence: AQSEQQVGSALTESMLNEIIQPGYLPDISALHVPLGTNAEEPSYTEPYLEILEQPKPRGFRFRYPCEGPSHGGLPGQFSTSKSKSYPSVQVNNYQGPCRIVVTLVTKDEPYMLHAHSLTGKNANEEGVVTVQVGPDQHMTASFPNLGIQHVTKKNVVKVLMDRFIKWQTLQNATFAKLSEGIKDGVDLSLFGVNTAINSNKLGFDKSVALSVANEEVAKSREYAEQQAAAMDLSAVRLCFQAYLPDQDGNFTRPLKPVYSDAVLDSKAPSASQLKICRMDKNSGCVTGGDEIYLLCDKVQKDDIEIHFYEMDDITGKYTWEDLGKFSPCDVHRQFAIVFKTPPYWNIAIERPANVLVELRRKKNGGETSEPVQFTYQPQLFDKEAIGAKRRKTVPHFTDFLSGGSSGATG

Experiment [3] has as its target T3, GST-Nv-NF-kB (Ser allele) (Nematostella vectensis, UniProt A7UNT2 2-411).
T3 sequence: T2 sequence with Q21R, C66S, S207N, E215Q, V217A, E225K, A268E, D399E

Experiment [4] addresses T4, GST-Co-NF-kB (Capsaspora owczarzaki, UniProt F1ARL5 200-546).
T4 sequence: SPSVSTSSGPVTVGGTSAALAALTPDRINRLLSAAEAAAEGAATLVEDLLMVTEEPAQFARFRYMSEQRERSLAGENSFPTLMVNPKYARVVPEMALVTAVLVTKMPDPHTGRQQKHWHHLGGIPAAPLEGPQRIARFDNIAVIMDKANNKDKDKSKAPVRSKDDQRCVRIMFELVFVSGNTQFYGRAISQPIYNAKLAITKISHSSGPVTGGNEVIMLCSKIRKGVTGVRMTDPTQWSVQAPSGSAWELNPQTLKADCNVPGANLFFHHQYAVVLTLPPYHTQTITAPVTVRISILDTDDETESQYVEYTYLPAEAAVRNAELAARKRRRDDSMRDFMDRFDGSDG

For experiment [5], the target named is T5, GST-Dm-Relish (Drosophila melanogaster, UniProt Q94527 99-473).
T5 sequence: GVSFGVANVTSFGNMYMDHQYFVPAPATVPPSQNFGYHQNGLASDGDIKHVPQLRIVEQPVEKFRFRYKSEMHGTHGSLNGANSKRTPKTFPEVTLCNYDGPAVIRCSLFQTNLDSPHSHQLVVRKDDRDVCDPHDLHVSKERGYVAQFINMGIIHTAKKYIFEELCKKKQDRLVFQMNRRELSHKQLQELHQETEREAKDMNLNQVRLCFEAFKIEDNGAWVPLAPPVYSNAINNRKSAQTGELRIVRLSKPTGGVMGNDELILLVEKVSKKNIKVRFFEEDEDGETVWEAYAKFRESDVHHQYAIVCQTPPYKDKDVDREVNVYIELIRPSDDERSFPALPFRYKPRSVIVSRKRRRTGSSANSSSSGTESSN

For experiment [6], the target named is T6, GST-Aq-NF-kB (Amphimedon queenslandica, UniProt A9Y5G7 2-389).
T6 sequence: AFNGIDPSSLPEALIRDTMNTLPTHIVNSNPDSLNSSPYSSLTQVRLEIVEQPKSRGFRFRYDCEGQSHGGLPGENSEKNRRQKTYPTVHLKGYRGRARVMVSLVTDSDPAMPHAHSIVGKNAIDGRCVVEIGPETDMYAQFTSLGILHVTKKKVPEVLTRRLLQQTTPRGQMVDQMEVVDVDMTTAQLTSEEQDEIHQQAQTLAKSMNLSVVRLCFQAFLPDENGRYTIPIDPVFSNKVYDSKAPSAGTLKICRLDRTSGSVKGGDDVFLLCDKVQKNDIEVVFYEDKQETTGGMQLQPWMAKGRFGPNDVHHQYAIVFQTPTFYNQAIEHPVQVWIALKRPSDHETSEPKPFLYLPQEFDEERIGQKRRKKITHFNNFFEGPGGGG

In experiment [7] the target is GST-Hu-p50 (Homo sapiens, UniProt P19838 7-356).
Chain of GST-Hu-p50 (P19838 7-356): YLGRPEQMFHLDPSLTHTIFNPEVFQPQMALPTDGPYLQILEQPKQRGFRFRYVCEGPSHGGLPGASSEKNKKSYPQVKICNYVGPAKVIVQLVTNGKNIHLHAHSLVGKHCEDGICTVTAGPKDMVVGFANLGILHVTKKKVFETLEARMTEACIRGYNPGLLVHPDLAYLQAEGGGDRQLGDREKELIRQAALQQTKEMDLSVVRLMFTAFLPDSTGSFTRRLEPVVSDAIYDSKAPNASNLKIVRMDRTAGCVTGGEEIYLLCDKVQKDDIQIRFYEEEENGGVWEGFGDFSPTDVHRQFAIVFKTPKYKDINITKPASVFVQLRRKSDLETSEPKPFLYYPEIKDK

Numbering of substitutions follows the chain as printed.

As to “CCGATTAACATCAGGGGAAAAAATGATGTTAATCGGGTCTTGATTCGCTTGACGCTGCTG”, the binding signal in experiment [1] is 6.24 z-score; in experiment [2] it was 8.26 z-score; in experiment [3], 10.4 z-score; in experiment [4], 11.1 z-score; in experiment [5], 4.87 z-score; in experiment [6], 6.42 z-score. Besides, the binding signal in experiment [7] is 6.22 z-score.
For “CCGATTAACATCAAGGGGGGAATTGATGTTAATCGGGTCTTGATTCGCTTGACGCTGCTG”, the binding signal in experiment [1] was 7.34 z-score; in experiment [2], 7.02 z-score; in experiment [3], 7.25 z-score; in experiment [4], 7.24 z-score; in experiment [5] it was 5.11 z-score; in experiment [6] it was 5.89 z-score. The binding signal in experiment [7] was determined as 6.3 z-score.
For “CCGATTAACATCAATGTGGGAAATGATGTTAATCGGGTCTTGATTCGCTTGACGCTGCTG”, the binding signal in experiment [1] was found to be 1.32 z-score; in experiment [2] it was 2.75 z-score; in experiment [3], 2.53 z-score; in experiment [4], 2.85 z-score; in experiment [6], 1.55 z-score; in experiment [7] it was 1.92 z-score.
Regarding “CCGATTAACATCAGCTATTTCCCTGATGTTAATCGGGTCTTGATTCGCTTGACGCTGCTG”, the binding signal in experiment [1] turned out to be 2.08 z-score; in experiment [2], 3.01 z-score; in experiment [3], 3.4 z-score; in experiment [4], 2.17 z-score; in experiment [6], 3.31 z-score; in experiment [7] it was 1.83 z-score.
As for “CCGATTAACATCATCAGTTTCCCTGATGTTAATCGGGTCTTGATTCGCTTGACGCTGCTG”, the binding signal in experiment [1] came to 2.11 z-score; in experiment [2] it was 3.16 z-score; in experiment [3], 4.41 z-score; in experiment [4] it was 2.69 z-score; in experiment [6], 2.58 z-score; in experiment [7] it was 1.61 z-score.
Consider “CCGATTAACATCAGGGAAATCACTGATGTTAATCGGGTCTTGATTCGCTTGACGCTGCTG”, for which the binding signal in experiment [1] was determined as 3.41 z-score; in experiment [2] it was 4.78 z-score; in experiment [3], 4.63 z-score; in experiment [4], 2.62 z-score; in experiment [5] it was 8.27 z-score; in experiment [6], 5.99 z-score. The binding signal in experiment [7] is 4.18 z-score.
On to “CCGATTAACATCATCCCTCCCCATGATGTTAATCGGGTCTTGATTCGCTTGACGCTGCTG”, for which the binding signal amounted to 3.84 z-score in experiment [1]; 2.72 z-score in experiment [2]; 2.58 z-score in experiment [3]; 3.09 z-score in experiment [4]; 2.55 z-score in experiment [6]; 1.83 z-score in experiment [7].
With “CCGATTAACATCAAACATTCCCCTGATGTTAATCGGGTCTTGATTCGCTTGACGCTGCTG”, the binding signal in experiment [1] came to 6.81 z-score; in experiment [2], 9.14 z-score; in experiment [3], 9.23 z-score; in experiment [4] it was 7.01 z-score; in experiment [5], 4.9 z-score; in experiment [6] it was 6.75 z-score. In addition, in experiment [7], the binding signal is 5.95 z-score.
Consider “CCGATTAACATCAGGGAAAGATATGATGTTAATCGGGTCTTGATTCGCTTGACGCTGCTG”, for which the binding signal in experiment [1] stood at 2.67 z-score; in experiment [2] it was 4.29 z-score; in experiment [3], 4.52 z-score; in experiment [4] it was 4.56 z-score; in experiment [6] it was 5.22 z-score; in experiment [7], 3.62 z-score.
“CCGATTAACATCAGGGTGGGAAATGATGTTAATCGGGTCTTGATTCGCTTGACGCTGCTG”: the binding signal in experiment [1] is 2.06 z-score; in experiment [2], 3.1 z-score; in experiment [3], 2.77 z-score; in experiment [4], 3.37 z-score; in experiment [5], 1.62 z-score; in experiment [6], 2.27 z-score. Besides, the binding signal in experiment [7] came to 2.15 z-score.
For the sequence “CCGATTAACATCAAGCATTTCCCTGATGTTAATCGGGTCTTGATTCGCTTGACGCTGCTG”, the binding signal in experiment [1] amounted to 2.4 z-score; in experiment [2], 4.4 z-score; in experiment [3], 4.14 z-score; in experiment [4], 2.36 z-score; in experiment [6], 3.63 z-score; in experiment [7], 2.72 z-score.
On to “CCGATTAACATCACAGTCCCCCCTGATGTTAATCGGGTCTTGATTCGCTTGACGCTGCTG”, for which the binding signal in experiment [1] is 5.98 z-score; in experiment [2], 5.07 z-score; in experiment [3], 5.18 z-score; in experiment [4], 5.62 z-score; in experiment [5], 4.6 z-score; in experiment [6] it was 4.63 z-score. In addition, in experiment [7], the binding signal is 4.33 z-score.
For the sequence “CCGATTAACATCACAAAATCCCCTGATGTTAATCGGGTCTTGATTCGCTTGACGCTGCTG”, the binding signal came to 9.85 z-score in experiment [1]; 10.8 z-score in experiment [2]; 12.8 z-score in experiment [3]; 5.11 z-score in experiment [4]; 9.67 z-score in experiment [5]; 8 z-score in experiment [6]. Moreover, the binding signal in experiment [7] is 8.07 z-score.
With “CCGATTAACATCAAACGCCCCCCTGATGTTAATCGGGTCTTGATTCGCTTGACGCTGCTG”, the binding signal in experiment [1] came to 4.79 z-score; in experiment [2], 4.46 z-score; in experiment [3] it was 3.85 z-score; in experiment [4] it was 3.84 z-score; in experiment [5] it was 4.9 z-score; in experiment [6], 5.57 z-score. The binding signal in experiment [7] was found to be 5.03 z-score.
In the case of “CCGATTAACATCACTATTTCCCCTGATGTTAATCGGGTCTTGATTCGCTTGACGCTGCTG”, the binding signal in experiment [1] stood at 6.35 z-score; in experiment [2], 7.42 z-score; in experiment [3], 9.8 z-score; in experiment [4] it was 8.77 z-score; in experiment [5] it was 3.62 z-score; in experiment [6], 4.85 z-score. For the same sequence, in experiment [7], the binding signal stood at 6.08 z-score.
For the sequence “CCGATTAACATCAAAGTTTCCCATGATGTTAATCGGGTCTTGATTCGCTTGACGCTGCTG”, the binding signal in experiment [1] came out at 2.54 z-score; in experiment [2], 4.29 z-score; in experiment [3], 3.82 z-score; in experiment [4], 4.66 z-score; in experiment [5], 2.05 z-score; in experiment [6], 4.32 z-score. For the same sequence, the binding signal in experiment [7] worked out at 3.28 z-score.
“CCGATTAACATCAGAGCCCCCCCTGATGTTAATCGGGTCTTGATTCGCTTGACGCTGCTG”: the binding signal in experiment [1] worked out at 4.71 z-score; in experiment [2], 3.96 z-score; in experiment [3] it was 3.31 z-score; in experiment [4], 3.1 z-score; in experiment [5] it was 4.58 z-score; in experiment [6] it was 4.2 z-score. This sequence returned a binding signal in experiment [7] of 3.47 z-score.
Regarding “CCGATTAACATCAAATTTCCCAGTGATGTTAATCGGGTCTTGATTCGCTTGACGCTGCTG”, the binding signal in experiment [1] was 2.47 z-score; in experiment [2], 3.48 z-score; in experiment [3], 3.63 z-score; in experiment [4], 4.39 z-score; in experiment [5], 2.71 z-score; in experiment [6], 3.48 z-score. In experiment [7], this sequence displayed a binding signal of 3.07 z-score.

The record behind these values is PMC5700166.
